An excerpt weighted towards active compounds, which were near 5.7% of everything screened.
D3 antag = qHTS of D3 Dopamine Receptor Antagonist: qHTS; D3R cells, DiscoveRx beta-arrestin luminescence, antagonist mode; hits give low values; max response, negative = inhibition, %; 2.5% of 360,000 active; AID 652054, 2013; in the data active = max response below about -50%; inconclusive = no clear call, values can overlap the other calls
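Cells expressing the human receptor were seeded at 1500 cells/well, incubated overnight at 37 degrees C in 5% CO2, then exposed to library compounds with dopamine controls for 90 minutes at 37 degrees C before luminescent detection.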
GLP1R ag = qHTS of GLP-1 Receptor Agonists; HEK293 GLP-1R CRE-luciferase, luminescence, 4-6 h; cells express a hypersensitive GLP-1R form; Potency, µM (series often up to 45.6 µM), usual class: activators; 0.007% of 380,000 active
GLP-1R inv ag = qHTS of GLP-1 Receptor Inverse Agonists (Inhibition Mode) | Glucagon-like peptide 1 receptor (Homo sapiens), P43220 | HEK293 GLP-1R CRE-luciferase, luminescence, 24 h; GLP-1R form is constitutively active | Potency, µM (highest dose often 38.3 µM), actives largely listed as inhibitors | 1.6% of 410,000 active | AID 624417, 2012; also: nearly all actives have a fitted effect of over 55% in size
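HEK293 cells stably co-expressing constitutively active GLP-1R and a cAMP-responsive luciferase reporter were seeded in DMEM with 10% Nu serum, given compounds after 12 h, and incubated 24 h at 37 deg C. Luminescence was then read.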
ClpP mod = qHTS Assay for Activators of ClpP. purified B. subtilis ClpP, FRET peptide cleavage, 20 min. 1.9% of 340,000 active. Potency, µM (top dose mostly 57.5 µM); active = well fitted falling curve with a large enough effect; inconclusive = small, poorly fitted or top-dose-only effect; inactive = no such curve, though single readings can be large or run the other way; also: the source files actives as falling curves though it sought activators and does not explain the sign; nearly all actives have a fitted effect of over 65% in size
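Buffer: 100 mM Tris/HCl pH8, 100 mM KCl, 0.05% low protease BSA, 2.5% glycerol, 0.01% Tween-20. ClpP 10 microg/mL final; 20 min RT; delta FRET normalized to ADEP and DMSO controls.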
HEK293 tox = qHTS of GLP-1 Receptor Inverse Agonists: Cytotox Screen. HEK293 cAMP-luciferase reporter cells, luminescence, 24 h. Potency, µM (doses to about 38.3 µM), most hits filed as inhibitors. 0.13% of 410,000 active;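 also: loss of luciferase light is scored as toxicity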
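MLSMR compounds, 24 hr on cells at 37 deg C/5% CO2; luminescence after luciferase reagent (12 min RT). Inhibition counted as the undesired cytotoxic outcome.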
DRD3 agonist = qHTS of D3 Dopamine Receptor Agonist: qHTS. D(3) dopamine receptor (Homo sapiens), P35462. D3R DiscoveRx beta-arrestin cells, luminescence, 90 min. max activation, %. 0.58% of 410,000 active. AID 652048, 2013; in the data active = max activation above about 30%
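Agonist mode: compounds and dopamine controls were applied to plated cells for 90 min at 37 degrees C after an overnight attachment at 1500 cells/well. Luminescent read-out followed 30 - 60 minutes at room temperature with DiscoveRx detection reagent.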
ClpP inh valid = qHTS Assay for Activators of ClpP: Hit Validation of Inhibitors | purified B. subtilis ClpP, FRET-FV substrate cleavage, 20 min | Potency, µM (series often up to 57.5 µM), actives largely listed as inhibitors | shares compounds with ClpP mod | 40% of 470 active | AID 743245, 2014; also: nearly all actives have a fitted effect of over 70% in size
A number is an active result; – = inactive; ? = inconclusive; · = no result given; [ ] = remark or other dose. Unless noted, calls follow the shape of the dose curve; as a rule, active = well fitted curve in the direction sought with a large enough effect; inconclusive = small, poorly fitted or top-dose-only effect, or another doubt; inactive = no such curve, though single readings can be large; an effect the other way counts as inactive or inconclusive.

SMILES	D3 antag	GLP1R ag	GLP-1R inv ag	ClpP mod	HEK293 tox	DRD3 agonist	ClpP inh valid
COc1cc(NC(=O)C2CCCN(S(=O)(=O)c3ccc4c(c3)oc(=O)n4C)C2)c(C(=O)O)cc1OC (stereo unspecified)	·	–	–	–	–	–	·
COc1cc(-c2nnc(SCC(=O)Nc3ccc(F)c(Cl)c3)o2)cc(OC)c1OC	·	·	–	–	–	–	·
COc1cc(NC(=O)Cn2c(=O)nc(-c3ccccc3F)c3cc(Cl)ccc32)cc(OC)c1	·	·	?	–	–	–	·
CC(=O)OCn1ncc(N2CCOCC2)c(Br)c1=O	–	–	–	·	–	–	·
CCN(Cc1ccccc1)C(=O)Cn1c(=O)n(Cc2ccccc2)c(=O)c2c1c1cc(OC)ccc1n2C	·	·	–	0.71µM	–	–	27µM
O=C(CC(=O)N/N=C/c1ccc(C(=O)O)cc1)NCCc1ccccc1	–	–	–	–	–	–	·
CCc1ccc(-n2nc3ccc(NC(=O)c4ccc5c(c4)OCO5)cc3n2)cc1	–	–	–	3.2µM	–	–	–
CCCN(CCC)CCCNC(=O)c1cc2c(=O)[nH]c3ccccc3c2s1	–	–	–	·	–	–	·
CCOc1ccc(CC(=O)Nc2c(C(=O)Nc3ccccc3)oc3ccccc23)cc1OCC	–	–	–	–	–	–	?
CCOC(=O)C1C(=O)CC(=O)C(C(=O)OCC)C1c1ccc(O)cc1 (stereo unspecified)	–	–	–	–	–	–	·
COC(=O)c1cccc(NS(=O)(=O)c2ccc(OC)c(OC)c2)c1C	–	–	–	–	–	–	·
CC(=O)Nc1cccc(NC(=O)Nc2ccc(C)c(Cl)c2)c1	–	–	–	1.78µM	–	–	–
CCOC(=O)C1CCCCN1C(=O)c1oc2c(Cl)cc(C)cc2c1C (stereo unspecified)	–	–	?	–	–	–	–
O=C(c1nc2nc(-c3cccs3)cc(C(F)(F)F)n2n1)N1CCN(Cc2ccccc2)CC1	?	–	–	2.5µM	–	–	24µM
COc1ccc(CN2CCC(C(=O)Nc3ccc(Oc4cccnc4)cc3)CC2)cc1	–	–	?	–	–	–	·
CCn1c(SCC(=O)N2c3ccccc3Sc3ccccc32)nc2c1c(=O)n(C)c(=O)n2C	–	–	–	–	–	–	·
CNc1nnc(-c2cccc(N(C)C)c2)s1	–	–	–	–	–	–	–
OC(Cc1ccc2ccccc2n1)c1ccccc1 (stereo unspecified)	·	·	·	–	·	·	·
O=C(Cn1cc(SCc2c(F)cccc2Cl)c2ccccc21)N1CCCCC1	·	·	–	–	–	–	·
CCCCCNCc1cccn1C	?	–	–	–	–	–	·
OC(c1cccc(Cl)c1)c1ncc(-c2ccc(Oc3ccccc3)cc2)[nH]1 (stereo unspecified)	–	–	?	–	–	–	·
COC(=O)[C@@]12C[C@@H](CC(=O)NCCC(C)C)C(=O)N(Cc3ccccc3)C1=CCC(C)(C)C2	–	·	?	–	–	–	·
Clc1cc2nc3ccccn3c2cc1Cl	–	–	–	8.91µM	–	–	19.3µM
COc1ccc(NC(=O)c2oc3ccccc3c2NC(=O)COc2ccc(C(C)C)cc2)c(OC)c1	·	–	–	?	–	–	·
COCCCNC(=O)CC(NS(=O)(=O)c1ccc(C)cc1)c1ccco1 (stereo unspecified)	-58	–	–	3.2µM	–	–	–
SMILES	D3 antag	GLP1R ag	GLP-1R inv ag	ClpP mod	HEK293 tox	DRD3 agonist	ClpP inh valid
COc1ccc(/C=N/Nc2nc(Nc3ccccc3)nc(N3CCCC3)n2)cc1	–	–	–[7.66 µM]	·	–[7.66 µM]	–	·
NC(=O)c1ccccc1NC(=O)c1ccc(-c2ccc(Br)cc2)o1	·	·	–	–	–	–	17µM
COc1ccccc1Cc1nc2ccccc2nc1SCC(=O)N(C)c1ccc(F)cc1	·	·	–	–	–	–	·
CCCCCNC(=O)C(c1ccc(-c2ccccc2)cc1)n1c(=O)c(-c2cc3ccccc3[nH]2)nc2ccccc21 (stereo unspecified)	–	·	–	–	–	–	–
c1ccc(C2Nc3ccccc3-c3nc4ccccc4n32)nc1 (stereo unspecified)	–	–	–	7.1µM	–	–	19µM
COc1c(C)cc(C(=O)C2CCCN(S(=O)(=O)N(C)C)C2)cc1C (stereo unspecified)	–	–	–	2.8µM	–	–	–
O=C(Nc1ccc2ccccc2c1)C(c1ccccc1)n1c(=O)c(-c2cc3ccccc3[nH]2)nc2ccccc21 (stereo unspecified)	–	·	?	–	–	–	–
CCc1ccc(CNC(=O)c2sc3nc[nH]c(=O)c3c2C)cc1	·	·	–	–	–	–	·
O=C(CCCn1c(=O)[nH]c2ccccc2c1=O)N1CCN(c2ccccc2)CC1	·	·	–	–	–	–	·
C[C@]12CCC(=O)C=C1CC[C@@H]1[C@@H]2[C@@H](O)C[C@@]2(C)[C@H]1CC[C@]2(O)C(=O)COP(=O)(O)O	·	–	·	·	·	–	·
O=C(O)C1C2C=CC(C2)C1C(=O)NCc1ccc2c(c1)OCO2 (stereo unspecified)	–	–	–	–	–	–	·
Cc1ccc(NC(=O)c2ccc(NC(=O)c3ccccc3)cc2)cc1C	–	–	?	–	?	–	24µM
COc1ccc(S(=O)(=O)N(C)c2ccc(C(=O)N3CCOCC3)cc2)cc1	–	–	–	2.2µM	–	–	–
CNC(=O)c1ccsc1NC(=O)c1sc2ccccc2c1Cl	–	–	–	–	–	–	?
CC1(c2nc3ccccc3cc2C#N)OCCO1	–	–	–	–	–	–	·
Cc1c(C)c2ccc(OCC(=O)Nc3ccc(N4CCC(C)CC4)cc3)cc2oc1=O	–	–	–	–	–	–	–
CC1=C(c2ccc(C)c(C)c2)S(=O)(=O)N(Cc2ccc(C(=O)NC(C)c3ccccc3)cc2)C1=O (stereo unspecified)	·	·	–	5.6µM	–	–	34µM
O=C(O)C1=CC(=C(c2ccc(O)c(C(=O)O)c2)c2ccc(O)c(C(=O)O)c2)C=CC1=O	·	·	·	–	·	·	?
c1nc(SSc2ncc3n[nH]nc3n2)nc2n[nH]nc12	·	·	·	–	·	·	·
Cc1cccc(-n2c(=O)[nH]c3c(C(N)=O)nc(CC(C)C)nc32)c1	–	–	–	10µM	–	–	4.9µM
Nc1ncnc2oc(-c3ccco3)c(-c3ccco3)c12	–	–	–	8.9µM	–	–	22µM
CC(O)(c1cccc(F)c1)c1nc(-c2cnc3ccccc3c2)cs1 (stereo unspecified)	–	–	?	?	–	–	·
CCOC(=O)c1c(NC(=O)c2ccccc2Cl)sc2c1CCCC2	·	·	–	?	–	–	·
CCSc1ncc(Cl)c(C(=O)N(Cc2ccc(C(C)(C)C)cc2)C2CCS(=O)(=O)C2)n1 (stereo unspecified)	·	·	?	–	–	–	·

Compound activity: PubChem BioAssay, National Center for Advancing Translational Sciences (NCATS)
